Measured values published in PubChem BioAssay (Tox21).
Values without a mark were called inactive. Records with an inconclusive call do not appear. Where a call stands in place of a potency, no number is given. Activity calls are given as the source filed them. Unless noted, the call rests on the fitted dose curve; in most records, active means well fitted curve in the direction sought with a large enough effect in the repeat runs; inconclusive means weak or mixed curves; inactive means no such curve, though single readings can be large; an effect the other way counts as inactive or inconclusive.

Tests used:
[1] = qHTS assay to identify small molecule antagonists of the glucocorticoid receptor (GR) signaling pathway - cell viability counter screen (AID 720693); further: nearly all actives have a fitted effect of over 55% in size
[2] = qHTS assay for identifying genotoxic compounds that show differential cytotoxicity against isogenic chicken DT40 cell lines with known DNA damage response pathways - wild type cell line (AID 743012); further: nearly all actives have a fitted effect of over 60% in size; further: potency means the concentration at half of the fitted maximal effect
Outline: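 Quantitative HTS on parental DT40 cells: 40 h compound treatment at 37 C/5% CO2, with viability then determined by CellTiter-Glo luminescence. Values serve as the DNA repair-proficient reference for differential cytotoxicity.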

[3] = qHTS assay for identifying genotoxic compounds that show differential cytotoxicity against isogenic chicken DT40 cell lines with known DNA damage response pathways - Rev3 mutant cell line (AID 743014); further: nearly all actives have a fitted effect of over 55% in size; further: potency means the concentration at half of the fitted maximal effect
[4] = qHTS assay for identifying genotoxic compounds that show differential cytotoxicity against isogenic chicken DT40 cell lines with known DNA damage response pathways - Rad54/Ku70 mutant cell line (AID 743015); further: nearly all actives have a fitted effect of over 60% in size; further: potency means the concentration at half of the fitted maximal effect
[5] = qHTS assay to identify small molecule antagonists of the androgen receptor (AR) signaling pathway - cell viability counter screen (AID 743033; further: nearly all actives have a fitted effect of over 45% in size)
[6] = qHTS assay to identify small molecule antagonists of the androgen receptor (AR) signaling pathway using the MDA cell line - cell viability counter screen (AID 743041; further: nearly all actives have a fitted effect of over 45% in size; further: potency means the concentration at half of the fitted maximal effect)
Outline: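 Cells were plated at 3,000 per well and left 5 h. Compounds in DMSO were then pinned in, followed by R1881. After 16 h at 37C, CellTiter-Fluor fluorescence gave viability.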

[7] = biological target: Androgen receptor (Homo sapiens) (UniProt P10275); experiment: qHTS assay to identify small molecule antagonists of the androgen receptor (AR) signaling pathway (AID 743035; active means well fitted inhibition curve with a large enough effect in the signal ratio in the repeat runs, not every such curve was filed as active; the % refers to the signal ratio)
Sequence of Androgen receptor (Homo sapiens) (P10275 whole entry, looked up): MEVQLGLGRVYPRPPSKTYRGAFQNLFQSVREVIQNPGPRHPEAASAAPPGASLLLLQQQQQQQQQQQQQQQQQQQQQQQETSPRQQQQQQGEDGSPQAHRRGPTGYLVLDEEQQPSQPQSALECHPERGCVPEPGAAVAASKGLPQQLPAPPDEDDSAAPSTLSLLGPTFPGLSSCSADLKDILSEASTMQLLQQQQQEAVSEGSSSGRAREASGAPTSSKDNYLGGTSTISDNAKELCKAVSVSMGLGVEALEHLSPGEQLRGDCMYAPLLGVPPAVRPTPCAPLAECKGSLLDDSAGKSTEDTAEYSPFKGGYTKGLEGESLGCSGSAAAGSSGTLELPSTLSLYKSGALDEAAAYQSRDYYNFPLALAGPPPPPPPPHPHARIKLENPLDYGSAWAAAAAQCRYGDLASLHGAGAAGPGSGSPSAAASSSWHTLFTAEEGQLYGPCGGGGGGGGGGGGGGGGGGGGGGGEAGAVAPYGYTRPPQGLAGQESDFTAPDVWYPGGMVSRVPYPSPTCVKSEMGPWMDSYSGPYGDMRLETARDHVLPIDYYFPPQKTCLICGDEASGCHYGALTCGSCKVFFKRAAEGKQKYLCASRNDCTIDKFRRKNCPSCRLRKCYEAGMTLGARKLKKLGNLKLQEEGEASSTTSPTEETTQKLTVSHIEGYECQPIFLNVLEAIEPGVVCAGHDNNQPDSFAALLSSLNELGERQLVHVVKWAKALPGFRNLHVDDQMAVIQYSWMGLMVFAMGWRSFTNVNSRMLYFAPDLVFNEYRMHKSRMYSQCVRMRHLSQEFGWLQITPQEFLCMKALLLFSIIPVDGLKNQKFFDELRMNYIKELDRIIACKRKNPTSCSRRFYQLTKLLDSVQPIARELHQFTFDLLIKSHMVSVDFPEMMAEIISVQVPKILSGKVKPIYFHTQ
Outline: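 Cell line: GeneBLAzer AR-UAS-bla GripTite (HEK293). Stimulus: R1881 added after compound. Exposure: 16 h, 37C, 5% CO2. Readout: LiveBLAzer B/G FRET fluorescence after 2 h at room temperature.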

[8] = biological target: Androgen receptor (Homo sapiens) (UniProt P10275); experiment: qHTS assay to identify small molecule agonists of the androgen receptor (AR) signaling pathway (AID 743036; active means well fitted activation curve with a large enough effect in the signal ratio in the repeat runs, with a control signal flat, not every such curve was filed as active; the % refers to the signal ratio)
Outline: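 HEK293 cells stably carrying a UAS-driven beta-lactamase reporter (GeneBLAzer AR-UAS-bla-GripTite) were plated at 2,000 cells/well, rested 4 h at 37C, then exposed to compounds in DMSO for 16 h. LiveBLAzer B/G FRET substrate was added for 2 h at room temperature; fluorescence read.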

[9] = biological target: Androgen receptor (Homo sapiens) (UniProt P10275); experiment: qHTS assay to identify small molecule agonists of the androgen receptor (AR) signaling pathway using the MDA cell line (AID 743040; further: nearly all actives have a fitted effect of over 20% in size)
Outline: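 Cells plated, 5 h at 37C/0% CO2; compound or DMSO pinned; 16 h at 37C; ONE-Glo added; luminescence measured after 30 min at room temperature. Reporter line: MDA-kb2 with MMTV-luciferase responsive to AR and GR.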

[10] = biological target: Androgen receptor (Homo sapiens) (UniProt P10275); experiment: qHTS assay to identify small molecule antagonists of the androgen receptor (AR) signaling pathway using the MDA cell line (AID 743042; further: nearly all actives have a fitted effect of over 55% in size)
Outline: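 Antagonist mode: compounds plus R1881 agonist added to MDA-kb2 AR-luc cells, incubated 16 h at 37C. Luciferase reporter luminescence quantified, with multiplexed CellTiter-Fluor readout for cell viability.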

Compound | outcome [1] | Potency [2] | Potency [3] | Potency [4] | outcome [5] | Potency [6] | Potency [7] | outcome [8] | Potency [9] | outcome [10]
CCN(CC)S(=O)(=O)c1ccc(C(=O)O)cc1 | inactive | inactive | inactive | inactive | inactive | inactive | – | – | – | –
COc1ccc(N=[N+]([O-])c2ccc(OC)cc2)cc1 | inactive | inactive | inactive | inactive | inactive | inactive | – | – | – | –
CC(C)(O)C(=O)c1ccc(OCCO)cc1 | inactive | inactive | inactive | inactive | inactive | inactive | – | – | – | –
O=C(O)CCNC(=O)c1ccc(N=Nc2ccc(O)c(C(=O)O)c2)cc1 | inactive | inactive | inactive | inactive | inactive | inactive | – | – | – | –
CCCCCCCCCCCCCCCCCCOCC(O)CO (stereo not drawn) | inactive | inactive | inactive | inactive | inactive | inactive | – | – | – | –
CCCCc1ccc(N)cc1 | inactive | inactive | inactive | inactive | inactive | inactive | – | – | – | –
N#CCc1ccccc1[N+](=O)[O-] | inactive | inactive | inactive | inactive | inactive | inactive | – | – | – | –
CC(C)N1C(=O)c2ccccc2C1=O | inactive | inactive | inactive | inactive | inactive | inactive | – | – | – | –
COc1ccc(COC=O)cc1 | inactive | inactive | inactive | inactive | inactive | inactive | – | – | – | –
CCCCCC[C@@H](CCC)C(=O)O | inactive | inactive | inactive | inactive | inactive | inactive | – | – | – | –
CCCCC=O | inactive | inactive | inactive | inactive | inactive | inactive | – | – | – | –
CCCCCCC(CCCCCCCCCCC(=O)OCC(COC(C)=O)OC(C)=O)OC(C)=O (stereo not drawn) | inactive | inactive | inactive | inactive | inactive | inactive | – | – | – | –
Nc1cc(C(Cl)=C(Cl)Cl)c(S(N)(=O)=O)cc1S(N)(=O)=O | inactive | inactive | inactive | inactive | inactive | inactive | – | – | – | –
C=C(C)C(=O)OCCC(C)OC(=O)C(=C)C (stereo not drawn) | inactive | inactive | inactive | inactive | inactive | inactive | – | – | – | –
CC(O)CN(CCCN(C)C)CCCN(C)C (stereo not drawn) | inactive | inactive | inactive | inactive | inactive | inactive | – | – | – | –
C=CCOCC(O)CS(=O)(=O)O (stereo not drawn) | inactive | inactive | – | inactive | inactive | inactive | – | – | – | –
NC(=O)CCCCC1CCSS1 (stereo not drawn) | inactive | inactive | inactive | – | inactive | inactive | – | – | – | –
O=C(O)/C=C/c1ccc(/C=C/C(=O)O)cc1 | inactive | inactive | – | inactive | inactive | inactive | inactive | inactive | inactive | inactive
C1CCCCCCCCCCC1 | inactive | inactive | inactive | – | inactive | inactive | – | inactive | inactive | inactive
CCN1CCCC1CNC(=O)c1cc(S(N)(=O)=O)ccc1OC (stereo not drawn) | inactive | inactive | – | inactive | inactive | inactive | inactive | inactive | inactive | inactive
CN(C)C(=O)C(CCN1CCC(O)(c2ccc(Cl)cc2)CC1)(c1ccccc1)c1ccccc1 | inactive | 5.96 µM (active) | 10.6 µM (active) | 10.6 µM (active) | – | 24.8 µM (active) | – | – | – | –
CC(C)(C)OC(=O)N1C[C@@H](F)C[C@H]1C(=O)O | inactive | inactive | inactive | – | inactive | inactive | – | – | – | –
CCCCCCOC(=O)CC(CC(=O)OCCCCCC)(OC(=O)CCC)C(=O)OCCCCCC | inactive | inactive | – | inactive | inactive | inactive | – | inactive | inactive | inactive
NC(CS)C(=O)O (stereo not drawn) | inactive | inactive | inactive | – | inactive | – | – | – | – | –
CCCCCN(CCCCC)C(=O)C(CCC(=O)O)NC(=O)c1ccc(Cl)c(Cl)c1 (stereo not drawn) | inactive | inactive | – | inactive | inactive | inactive | – | inactive | inactive | inactive
Cc1ncc(CSSCc2cnc(C)c(O)c2CO)c(CO)c1O | inactive | inactive | – | inactive | inactive | inactive | – | inactive | inactive | inactive
OCCCCCCO | inactive | inactive | – | inactive | inactive | inactive | – | – | – | –
O=C(O)c1cccc(C(=O)O)n1 | inactive | inactive | inactive | – | inactive | inactive | – | – | – | –
CC(C)c1cccc(C(C)C)c1N | inactive | inactive | inactive | – | inactive | inactive | – | – | – | –
CC1(C)SC(C)(C)SC(C)(C)S1 | inactive | inactive | inactive | – | inactive | inactive | inactive | inactive | inactive | inactive
